This passage reports Potency and outcome results from PubChem BioAssay (NCATS).

Assay [1] in a line: HEK-293 Cancer Cell Toxicity qHTS against the NCATS CANVASS Library (AID 1347355). Note: potency is the fitted concentration of half-maximal effect; nearly all actives have a fitted effect of over 65% in size. The essentials:
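Cells were seeded at 1000 per well and allowed to settle 4 hours at 37 degrees C before pin transfer of compounds as an 11-point series. Viability was read by CellTiter-Glo luminescence after 72 hours' exposure.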
A general note: Quantitative high-throughput screening tests each substance at several concentrations.

For assay [2], the system named is NAD(P)H diaphorase (Clostridium kluyveri). Nature of the assay: Diaphorse counterscreen qHTS: Assay Interference Panel against the NCATS CANVASS Library (AID 1347362). Summed up:
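Clostridium kluyveri diaphorase in PBS + 0.01% Tween-20 preincubated 15 min with compounds. Resazurin and NADH then added for 5 min at room temperature in the dark; resorufin fluorescence read (ex 525, em 598).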
(Counterscreens check selectivity or assay interference.)

The nature of assay [3]: KB-8-5-11 Cancer Cell Toxicity qHTS against the NCATS CANVASS Library (AID 1347364). Note: nearly all actives have a fitted effect of over 75% in size. Note: potency is the fitted concentration of half-maximal effect. The essentials:
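KB-8-5-11 cells (500/well) in DMEM + 10% FBS were exposed to compounds in an 11-point qHTS series for 72 hr at 37C, 5% CO2. Viability was read by CellTiter-Glo luminescence.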

A short description of assay [4]: KB-3-1 Cancer Cell Toxicity qHTS against the NCATS CANVASS Library (AID 1347366). Note: nearly all actives have a fitted effect of over 75% in size. Note: potency is the fitted concentration of half-maximal effect. The essentials:
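KB-3-1 cells (500 cells/well) in DMEM + 10% FBS were treated with compounds for 72 hr at 37C, 5% CO2. Viability was read as CellTiter-Glo luminescence after 10 minutes at room temperature.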

In assay [5] the target is Nuclear receptor subfamily 1 group I member 3 (Homo sapiens) (UniProt Q14994). Nature of the assay: qHTS for Constitutive Androstane Receptor (CAR) Antagonist screened against the NCATS CANVASS Library (AID 1347372). Note: potency is the fitted concentration of half-maximal effect. Summed up: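 HepG2 cells stably carrying hCAR and CYP2B6-2.2kb luciferase reporter, 2500 cells/well, compound with 50 nM CITCO agonist for 24hr at 37C. ONE-Glo luminescence measured CAR activity; CellTiter-Fluor read viability.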
Nuclear receptor subfamily 1 group I member 3 (Homo sapiens), sequence (Q14994 whole entry, looked up): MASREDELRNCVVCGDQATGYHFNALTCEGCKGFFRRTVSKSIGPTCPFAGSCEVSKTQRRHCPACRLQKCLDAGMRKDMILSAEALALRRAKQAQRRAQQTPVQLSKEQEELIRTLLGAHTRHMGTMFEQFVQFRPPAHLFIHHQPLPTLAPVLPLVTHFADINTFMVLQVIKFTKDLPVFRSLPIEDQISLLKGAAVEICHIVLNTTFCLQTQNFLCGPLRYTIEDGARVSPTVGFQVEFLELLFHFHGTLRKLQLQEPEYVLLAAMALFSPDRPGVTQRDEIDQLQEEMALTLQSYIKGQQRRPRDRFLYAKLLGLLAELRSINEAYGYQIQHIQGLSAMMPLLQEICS

The nature of assay [6]: DH5-alpha competent E. coli microbial cell viability qHTS against the NCATS CANVASS Library (AID 1347377). To be noted: outcome: dose series up to 46.1 µM unless noted. The essentials:
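DH5-alpha E. coli suspension (0.9 OD culture diluted to 0.2 OD) exposed to compounds in an 11-point series, overnight at 37C, 5% CO2. Viability read as ATP by BacTiter-Glo luminescence after 20 min at room temperature.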

A short description of assay [7]: qHTS for H2AX Agonists against the NCATS CANVASS Library (AID 1347378). The essentials: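 CHO-K1 cells were plated overnight at 37C, then exposed to compounds (concentration series, 0.76% DMSO final) for 3 hr at 37C. Lysates received Eu-cryptate anti-pH2AX (S139) and d2 anti-H2AX antibodies; after 24 hr at room temperature, TR-FRET 665/620 nm ratio was read.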
Assay [8] in a line: Viability qHTS for inhibitors of the SERCaMP assay screened against the NCATS CANVASS Library (AID 1347400). Note: nearly all actives have a fitted effect of over 70% in size. Note: potency is the fitted concentration of half-maximal effect. The essentials:
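SH-SY5Y-GLuc SERCaMP MJH297-derived cells (1000 cells/well) were pre-incubated 4 h at 37C, then exposed to compounds for 48 h. Viability was read as CellTiter-Glo luminescence; bortezomib served as positive control.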

The nature of assay [9]: qHTS for inhibitors of Rabies Virus screened against the NCATS CANVASS Library (AID 1347402; calls by dose curve; note: series mostly up to about 46 µM).
The target in assay [10] is Glutathione peroxidase 1 (Homo sapiens) (UniProt P07203). Kind of assay: Primary qHTS Assay for Inhibitors of Recombinant Selenoprotein Glutathione Peroxidase 1 (GPX1) (AID 1845191). Note: nearly all actives have a fitted effect of over 65% in size. The essentials: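 GR-coupled assay: compounds preincubated 30 min at room temperature with GPX1, then reaction started with CHP; final 10 nM GPX1, 1 mM GSH, 0.5 mM CHP, 0.5 mM NADPH, 100 nM GR, 0.01% BSA, pH 7.5 Tris buffer. NADPH fluorescence (340/450 nm) read at 0 and 15 min.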
Glutathione peroxidase 1 (Homo sapiens), sequence (P07203 whole entry, looked up): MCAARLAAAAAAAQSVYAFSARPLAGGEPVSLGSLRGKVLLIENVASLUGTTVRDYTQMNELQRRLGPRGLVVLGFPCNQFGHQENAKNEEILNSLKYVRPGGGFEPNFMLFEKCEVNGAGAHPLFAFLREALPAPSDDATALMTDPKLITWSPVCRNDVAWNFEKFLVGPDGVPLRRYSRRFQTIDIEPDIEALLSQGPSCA

The target of assay [11] is Phospholipid hydroperoxide glutathione peroxidase GPX4 (Homo sapiens) (UniProt P36969). Nature of the assay: Primary qHTS Assay for Inhibitors of Recombinant Selenoprotein Glutathione Peroxidase 4 (GPX4) (AID 1845192). Note: nearly all actives have a fitted effect of over 65% in size. Summed up:
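GR-coupled assay: recombinant GPX4 preincubated 30 min with compound at room temperature; final 200 nM GPX4, 1 mM GSH, 0.5 mM cumene hydroperoxide, 0.5 mM NADPH, 100 nM GR, 0.01% BSA, pH 7.5 Tris. NADPH fluorescence (340/450 nm) read at 0 and 15 min.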

Structures are written as SMILES. Records with an inconclusive call do not appear. Values without a mark were called inactive. The source made the active and inactive calls. Unless noted, calls come from the whole dose curve; as a rule, active = well fitted curve in the direction sought with a large enough effect; inconclusive = small, poorly fitted or top-dose-only effect, or another doubt; inactive = no such curve, though single readings can be large; an effect the other way counts as inactive or inconclusive.

Phospholipid hydroperoxide glutathione peroxidase GPX4 (Homo sapiens), sequence (P36969 whole entry, looked up): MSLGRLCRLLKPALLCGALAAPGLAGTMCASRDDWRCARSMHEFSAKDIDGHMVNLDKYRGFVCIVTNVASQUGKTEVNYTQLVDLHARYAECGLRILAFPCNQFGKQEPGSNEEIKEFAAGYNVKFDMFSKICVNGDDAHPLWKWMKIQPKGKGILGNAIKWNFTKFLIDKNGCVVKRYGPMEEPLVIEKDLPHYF

As to `CO[C@H]([C@@H](C)[C@H]1O[C@]1(C)C[C@H](C)/C=C/C=C(\C)[C@H]1O[C@@H](CC(=O)O)CC[C@@H]1C)[C@@H](C)O`, the Potency was 20.9 nM (active) in assay [1], 26.4 nM (active) in [3], 26.4 nM (active) in assay [4] and 48 nM (active) in [8]. Further, the Potency result in assay [2], in assay [5] and in assay [7] was “inactive” in each case. Moreover, the call in assay [6] and in assay [9] was inactive.
For the molecule `C=CC(C)(C)[C@@]12C[C@H]3C(=O)N/C(=C/c4cnc[nH]4)C(=O)N3[C@@H]1Nc1ccccc12`, the Potency entry in [2], in assay [3], in assay [4], in assay [7] and in assay [8] was “inactive” throughout. In addition, the Potency in assay [5] was 20900 nM (active). Besides, the outcome in assay [6] and in assay [9] was inactive.
Regarding `COc1cc(C)[nH]c(=O)c1CNC(=O)c1c(C)n([C@H](C)C2CCN(CC(F)(F)F)CC2)c2ccccc12`, the Potency entry in assay [10] and in assay [11] was “inactive” throughout.
In the case of `CC(=O)[C@@H]1[C@@H](O)C[C@H]2[C@]3(C)CC[C@H]4C(C)(C)CCC[C@]4(CO)[C@H]3C[C@H]3OC(=O)[C@@H]1[C@@]32C`, in assay [9], the molecule was classed as inactive.
Consider `COc1cc2cc(c1Cl)N(C)C(=O)C[C@H](OC(=O)C(C)C)[C@]1(C)O[C@@H]1[C@H](C)[C@@H]1C[C@@](O)(NC(=O)O1)[C@H](OC)/C=C/C=C(\C)C2`, for which the Potency entry in assay [10] and in assay [11] was “inactive” throughout.
Take `C=C1C[C@@]23C=CC(=O)[C@@](C)(CCC(=O)Nc4c(O)ccc(C(=O)O)c4O)C2C[C@@H]1CC3O` (stereo partly specified): the molecule was called inactive in [9].
Turning to `CN1C(=O)[C@@H](NC(=O)[C@H](CCC(F)(F)F)[C@H](CCC(F)(F)F)C(N)=O)N=C(c2ccccc2)c2ccccc21`, the Potency result in assay [10] and in [11] was “inactive” throughout.
Regarding `COC12C(COC(N)=O)C3=C(C(=O)C(C)=C(N)C3=O)N1CC1C2N1C` (stereo unspecified), the Potency result in [10] and in assay [11] was “inactive” in each case.
For `CC(=O)O[C@@]12CO[C@@H]1C[C@H](O)[C@@]1(C)C(=O)[C@H](O)C3=C(C)[C@@H](O)C[C@@](O)([C@@H](OC(=O)c4ccccc4)[C@H]21)C3(C)C`, the Potency result in assay [10] and in [11] was “inactive” in each case.
For the molecule `Cn1c(/C=C/CO)c(CO)c2c1C(=O)C=C(N1CC1)C2=O`, the Potency entry in [10] and in assay [11] was “inactive” in each case.
`CC(C)(O)/C=C\C(=O)[C@](C)(O)[C@H]1[C@H](O)C[C@]2(C)[C@@H]3CC=C4[C@@H](C=C(O)C(=O)C4(C)C)[C@]3(C)C(=O)C[C@@]12C`: the Potency result in assay [10] and in assay [11] was “inactive” in each case.
Take `CO[C@H]1CCC(O[C@H]2C[C@H]([C@]3(C)CC[C@]4(C[C@H](O)[C@@H](C)[C@@H]([C@@H](C)/C=C(\C)C(=O)[C@H](C)C[C@H](C)C(=O)O)O4)O3)O[C@]3(O[C@@H]([C@H]4O[C@@](O)(CO)[C@H](C)C[C@@H]4C)C[C@@H]3C)[C@@H]2C)O[C@@H]1C` (stereo partly specified): the Potency entry in [10] and in assay [11] was “inactive” throughout.
Take `COC(=O)[C@@]12OC[C@]34[C@H]([C@@H](O)[C@@H]1O)[C@@]1(C)CC(=O)C(O)=C(C)[C@@H]1C[C@H]3OC(=O)[C@H](OC(=O)/C=C(\C)C(C)C)[C@@H]24`: the Potency result in [10] and in [11] was “inactive” each time.
In the case of `COC[C@H]1OC(=O)c2coc3c2[C@@]1(C)C1=C(C3=O)[C@@H]2CC[C@H](O)[C@@]2(C)C[C@H]1OC(C)=O`, the Potency result in assay [10] and in assay [11] was “inactive” each time.
Take `Cc1[nH]ncc1-c1cc2nc([C@@H]3CC4CCN3CC4)[nH]c(=O)c2s1`: the Potency result in assay [10] and in [11] was “inactive” each time.
On to `N#CC(O[C@@H]1O[C@H](CO[C@@H]2O[C@H](CO)[C@@H](O)[C@H](O)[C@H]2O)[C@@H](O)[C@H](O)[C@H]1O)c1ccccc1` (stereo partly specified), for which the Potency entry in [10] and in [11] was “inactive” each time.
For `C[C@@H]1O[C@@H](O[C@@H]2[C@@H](O)[C@H](O[C@@H]3[C@@H](O)[C@@H](O)C(O[C@H]4[C@H](OC(=O)[C@]56CCC(C)(C)C[C@H]5C5=CCC7[C@@]8(C)C[C@H](O)[C@H](O[C@@H]9C[C@H](CO)[C@@H](O)[C@H](O)[C@H]9O)[C@@](C)(CO)C8[C@H](O)C[C@@]7(C)[C@]5(C)CC6)OC[C@H](O)[C@@H]4O)O[C@H]3C)OC[C@H]2O)[C@H](O)[C@H](O)[C@H]1O` (stereo partly specified), in assay [9], the outcome was inactive.
As to `C[C@@]12OC(=O)[C@]1([C@@H](O)[C@@H]1C=CCCC1)NC(=O)[C@@H]2CCCl`, the Potency result in assay [10] and in [11] was “inactive” throughout.
`O=C(O)CNC(=O)C1C(=O)N(C2CCCCC2)C(=O)N(C2CCCCC2)C1=O`: the Potency entry in assay [10] and in [11] was “inactive” throughout.
As for `CC[C@@H]1C[C@@]2(CC)OC(=O)[C@@]3(CC)OC(=O)[C@@H]1[C@@H]23`, the outcome in assay [9] was inactive.
For `C/C=C(\C)C(=O)N[C@@H](c1ccccc1)[C@@H](O)C(=O)O[C@H]1C[C@@]2(O)[C@@H](OC(=O)c3ccccc3)[C@@H]3[C@]4(OC(C)=O)CO[C@@H]4C[C@H](O)[C@@]3(C)C(=O)[C@H](OC(C)=O)C(=C1C)C2(C)C`, the Potency result in assay [10] and in [11] was “inactive” throughout.
Regarding `CCCCCCC[C@@H](C/C=C/CCC(=O)NCCc1c[nH]c2ccccc12)OC`, the result in assay [9] was inactive.
Consider `CO/C1=C/C(C)=C\[C@@H](C)[C@@H](O)[C@@H](C)C/C(C)=C\C=C/[C@H](OC)[C@@H]([C@@H](C)[C@@H](O)[C@H](C)[C@@]2(O)C[C@@H](O)[C@H](C)[C@@H](C(C)C)O2)OC1=O`, for which the Potency entry in assay [10] and in assay [11] was “inactive” throughout.
Regarding `COC(=O)[C@]12CCC(C)(C)C[C@H]1[C@H]1C(=O)C=C3[C@@]4(C)C=C(C#N)C(=O)C(C)(C)[C@@H]4CC[C@@]3(C)[C@]1(C)CC2`, the Potency result in assay [10] and in [11] was “inactive” throughout.
